PMC7862700, “An all-to-all approach to the identification of sequence-specific readers for epigenetic DNA modifications on cytosine”

What was measured:
Assay in all cases: DAPPL (digital affinity profiling via proximity ligation, sequencing); 10 mM Tris-HCl pH 7.5, 50 mM NaCl, 1 mM DTT, 4% glycerol, room temperature, 30 min; GST-TFs on glutathione beads, 16-mer random dsDNA library, 0.1% formaldehyde crosslink after washing; high values mean tight binding
FEV = biological target: T1, FEV (Homo sapiens, UniProt Q99581 1-238); conditions: protein: recombinant; tags: N-terminal GST; dsDNA, one strand shown
T1 sequence: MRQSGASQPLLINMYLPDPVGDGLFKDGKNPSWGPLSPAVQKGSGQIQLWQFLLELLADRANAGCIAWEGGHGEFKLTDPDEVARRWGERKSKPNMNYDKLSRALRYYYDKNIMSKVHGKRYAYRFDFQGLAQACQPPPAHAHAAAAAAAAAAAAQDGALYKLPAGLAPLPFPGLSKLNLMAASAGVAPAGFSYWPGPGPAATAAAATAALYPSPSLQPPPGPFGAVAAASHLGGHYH
Procedure, shortened: (§1)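 GST fusions of human transcription factors were expressed in yeast and captured with glutathione beads. Once given DNA barcodes and pooled alongside a tag-only sample, they were incubated for 30 min at room temperature with 200 nmole of a random double-stranded 16-mer DNA library in Tris/NaCl/DTT/glycerol buffer, then washed, crosslinked (0.1% formaldehyde), proximity-ligated, PCR-amplified and sequenced on an Illumina NextSeq500. The binding signal of each hexamer is its read frequency for a factor divided by its frequency for the tag-only sample.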

ETV5 = ETV5 (Homo sapiens, UniProt P41161 1-510); conditions: protein: recombinant; tags: N-terminal GST; dsDNA, one strand shown
Procedure, shortened: as §1

HSF1 = HSF1 (Homo sapiens, UniProt Q00613 1-529); conditions: protein: recombinant; tags: N-terminal GST; chain copies: 3; dsDNA, one strand shown
Procedure, shortened: as §1

SPIC = biological target: T2, SPIC (Homo sapiens, UniProt Q8N5J4 1-248); conditions: protein: recombinant; tags: N-terminal GST; dsDNA, one strand shown
T2 sequence: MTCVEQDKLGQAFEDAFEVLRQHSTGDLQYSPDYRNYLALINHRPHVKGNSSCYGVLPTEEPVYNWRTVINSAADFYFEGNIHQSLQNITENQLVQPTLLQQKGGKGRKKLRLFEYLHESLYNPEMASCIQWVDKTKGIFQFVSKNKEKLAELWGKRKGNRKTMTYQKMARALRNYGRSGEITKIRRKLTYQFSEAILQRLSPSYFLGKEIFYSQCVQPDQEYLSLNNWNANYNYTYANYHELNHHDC
Procedure, shortened: as §1

ELF4 = ELF4 (Homo sapiens, UniProt Q99607 1-663); conditions: protein: recombinant; tags: N-terminal GST; dsDNA, one strand shown
Procedure, shortened: as §1

ELK4 = biological target: T3, ELK4 (Homo sapiens, UniProt P28324-2 1-405); conditions: protein: recombinant; tags: N-terminal GST; dsDNA, one strand shown
T3 sequence: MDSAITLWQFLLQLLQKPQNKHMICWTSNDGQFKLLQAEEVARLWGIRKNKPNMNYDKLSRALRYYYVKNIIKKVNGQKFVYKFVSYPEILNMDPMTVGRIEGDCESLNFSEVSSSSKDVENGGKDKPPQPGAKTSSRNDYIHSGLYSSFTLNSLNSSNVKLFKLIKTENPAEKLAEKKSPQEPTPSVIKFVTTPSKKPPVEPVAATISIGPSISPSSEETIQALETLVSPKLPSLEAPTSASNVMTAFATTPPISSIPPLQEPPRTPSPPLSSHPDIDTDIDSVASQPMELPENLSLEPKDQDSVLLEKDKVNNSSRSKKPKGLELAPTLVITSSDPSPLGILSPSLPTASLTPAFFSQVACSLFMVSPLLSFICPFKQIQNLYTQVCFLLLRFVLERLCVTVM
Procedure, shortened: as §1

ETV2 = biological target: T4, ETV2 (Homo sapiens, UniProt O00321 1-342); conditions: protein: recombinant; tags: N-terminal GST; dsDNA, one strand shown
T4 sequence: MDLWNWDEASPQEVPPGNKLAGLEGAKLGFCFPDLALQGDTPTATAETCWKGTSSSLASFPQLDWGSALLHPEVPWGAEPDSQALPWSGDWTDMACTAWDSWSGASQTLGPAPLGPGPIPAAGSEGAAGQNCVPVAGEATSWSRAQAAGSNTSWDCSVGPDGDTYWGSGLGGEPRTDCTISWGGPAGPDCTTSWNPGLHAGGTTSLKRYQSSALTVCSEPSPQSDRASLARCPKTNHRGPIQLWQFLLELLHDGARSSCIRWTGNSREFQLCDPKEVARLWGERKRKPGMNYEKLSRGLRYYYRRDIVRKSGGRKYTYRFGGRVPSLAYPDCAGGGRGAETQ
Procedure, shortened: as §1

ELF3 = biological target: T5, ELF3 (Homo sapiens, UniProt P78545 1-371); conditions: protein: recombinant; tags: N-terminal GST; dsDNA, one strand shown
T5 sequence: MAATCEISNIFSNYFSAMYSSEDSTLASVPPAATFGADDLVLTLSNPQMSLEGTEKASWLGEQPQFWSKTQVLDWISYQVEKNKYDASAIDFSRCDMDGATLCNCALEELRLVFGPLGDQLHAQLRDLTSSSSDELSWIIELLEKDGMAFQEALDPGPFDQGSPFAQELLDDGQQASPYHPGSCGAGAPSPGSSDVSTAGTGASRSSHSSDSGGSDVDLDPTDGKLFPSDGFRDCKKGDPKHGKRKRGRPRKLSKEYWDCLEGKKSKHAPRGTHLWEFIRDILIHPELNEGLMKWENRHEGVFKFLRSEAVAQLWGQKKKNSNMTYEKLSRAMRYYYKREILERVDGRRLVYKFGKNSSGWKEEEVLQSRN
Procedure, shortened: as §1

CRX = CRX (Homo sapiens, UniProt O43186 1-299); conditions: protein: recombinant; tags: N-terminal GST; dsDNA, one strand shown
Procedure, shortened: as §1

ETV1 = ETV1 (Homo sapiens, UniProt P50549 1-477); conditions: protein: recombinant; tags: N-terminal GST; dsDNA, one strand shown
Procedure, shortened: as §1

ERF = biological target: T6, ERF (Homo sapiens, UniProt P50548 1-548); conditions: protein: recombinant; tags: N-terminal GST; dsDNA, one strand shown
T6 sequence: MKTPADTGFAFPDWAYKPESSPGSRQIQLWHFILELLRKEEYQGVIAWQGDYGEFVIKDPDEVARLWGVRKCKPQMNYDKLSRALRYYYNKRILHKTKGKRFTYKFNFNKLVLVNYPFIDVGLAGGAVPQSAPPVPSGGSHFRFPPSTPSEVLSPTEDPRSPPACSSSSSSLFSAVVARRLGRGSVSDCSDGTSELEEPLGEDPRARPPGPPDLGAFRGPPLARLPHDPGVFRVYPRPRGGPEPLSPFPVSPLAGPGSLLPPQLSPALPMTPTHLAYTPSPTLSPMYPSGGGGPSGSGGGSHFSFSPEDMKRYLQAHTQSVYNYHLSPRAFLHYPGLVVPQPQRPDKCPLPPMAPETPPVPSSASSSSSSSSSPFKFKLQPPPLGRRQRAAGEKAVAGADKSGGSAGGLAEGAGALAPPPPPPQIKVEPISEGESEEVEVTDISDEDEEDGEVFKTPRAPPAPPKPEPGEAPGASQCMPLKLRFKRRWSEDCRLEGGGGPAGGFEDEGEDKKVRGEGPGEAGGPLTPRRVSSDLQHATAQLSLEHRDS
Procedure, shortened: as §1

ETV3L = biological target: T7, ETV3L (Homo sapiens, UniProt Q6ZN32 1-361); conditions: protein: recombinant; tags: N-terminal GST; dsDNA, one strand shown
T7 sequence: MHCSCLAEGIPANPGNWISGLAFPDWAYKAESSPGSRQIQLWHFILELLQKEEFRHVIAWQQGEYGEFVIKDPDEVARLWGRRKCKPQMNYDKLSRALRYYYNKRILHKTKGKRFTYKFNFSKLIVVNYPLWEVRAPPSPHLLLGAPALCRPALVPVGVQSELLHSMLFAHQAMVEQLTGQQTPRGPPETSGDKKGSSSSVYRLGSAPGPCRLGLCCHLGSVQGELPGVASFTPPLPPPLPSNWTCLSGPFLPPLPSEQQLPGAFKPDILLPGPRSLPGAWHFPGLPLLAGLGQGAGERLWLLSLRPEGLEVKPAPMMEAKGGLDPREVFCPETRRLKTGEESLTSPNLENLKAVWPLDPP
Procedure, shortened: as §1

ETS2 = biological target: T8, ETS2 (Homo sapiens, UniProt P15036 1-469); conditions: protein: recombinant; tags: N-terminal GST; dsDNA, one strand shown
T8 sequence: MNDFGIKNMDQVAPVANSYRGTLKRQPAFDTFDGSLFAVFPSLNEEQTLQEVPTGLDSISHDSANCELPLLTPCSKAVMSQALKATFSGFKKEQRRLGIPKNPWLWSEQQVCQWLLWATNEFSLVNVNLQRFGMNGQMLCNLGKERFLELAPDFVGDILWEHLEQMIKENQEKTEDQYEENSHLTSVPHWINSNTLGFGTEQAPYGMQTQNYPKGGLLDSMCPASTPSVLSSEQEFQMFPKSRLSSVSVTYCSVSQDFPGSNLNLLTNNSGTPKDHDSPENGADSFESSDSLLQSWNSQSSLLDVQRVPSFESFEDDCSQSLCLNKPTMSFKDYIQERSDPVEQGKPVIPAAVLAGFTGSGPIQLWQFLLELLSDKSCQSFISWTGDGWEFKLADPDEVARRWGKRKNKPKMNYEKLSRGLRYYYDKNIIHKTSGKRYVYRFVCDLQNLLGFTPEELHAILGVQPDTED
Procedure, shortened: as §1

SPDEF = biological target: T9, SPDEF (Homo sapiens, UniProt O95238 1-335); conditions: protein: recombinant; tags: N-terminal GST; dsDNA, one strand shown
T9 sequence: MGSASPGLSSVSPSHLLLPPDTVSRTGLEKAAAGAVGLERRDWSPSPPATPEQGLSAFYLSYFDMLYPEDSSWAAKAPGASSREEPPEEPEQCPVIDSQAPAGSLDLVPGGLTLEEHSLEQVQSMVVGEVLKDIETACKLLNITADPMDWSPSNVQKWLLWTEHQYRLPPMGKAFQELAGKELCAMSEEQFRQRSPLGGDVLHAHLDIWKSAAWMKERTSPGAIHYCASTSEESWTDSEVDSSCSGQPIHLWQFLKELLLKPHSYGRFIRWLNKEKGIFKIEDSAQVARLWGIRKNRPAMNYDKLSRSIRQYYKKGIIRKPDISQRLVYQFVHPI
Procedure, shortened: as §1

ETV7 = biological target: T10, ETV7 (Homo sapiens, UniProt Q9Y603 1-341); conditions: protein: recombinant; tags: N-terminal GST; dsDNA, one strand shown
T10 sequence: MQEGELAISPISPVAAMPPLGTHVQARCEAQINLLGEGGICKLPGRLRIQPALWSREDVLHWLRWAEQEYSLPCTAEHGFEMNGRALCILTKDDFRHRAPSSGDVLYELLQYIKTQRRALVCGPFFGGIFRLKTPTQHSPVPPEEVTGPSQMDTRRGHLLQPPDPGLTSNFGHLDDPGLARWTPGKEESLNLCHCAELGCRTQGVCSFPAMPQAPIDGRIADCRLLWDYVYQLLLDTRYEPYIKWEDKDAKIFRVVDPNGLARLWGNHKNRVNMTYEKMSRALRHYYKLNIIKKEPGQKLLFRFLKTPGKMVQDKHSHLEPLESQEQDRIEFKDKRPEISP
Procedure, shortened: as §1

ELF5 = biological target: T11, ELF5 (Homo sapiens, UniProt Q9UKW6-2 1-255); conditions: protein: recombinant; tags: N-terminal GST; dsDNA, one strand shown
T11 sequence: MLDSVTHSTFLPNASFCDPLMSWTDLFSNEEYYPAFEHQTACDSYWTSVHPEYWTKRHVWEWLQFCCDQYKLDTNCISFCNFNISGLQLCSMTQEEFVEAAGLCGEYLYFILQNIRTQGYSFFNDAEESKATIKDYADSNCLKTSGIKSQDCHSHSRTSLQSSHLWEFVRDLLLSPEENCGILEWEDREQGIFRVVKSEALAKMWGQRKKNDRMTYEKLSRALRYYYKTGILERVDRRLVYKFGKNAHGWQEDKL
Procedure, shortened: as §1

ETV3 = biological target: T12, ETV3 (Homo sapiens, UniProt P41162-2 1-143); conditions: protein: recombinant; tags: N-terminal GST; dsDNA, one strand shown
T12 sequence: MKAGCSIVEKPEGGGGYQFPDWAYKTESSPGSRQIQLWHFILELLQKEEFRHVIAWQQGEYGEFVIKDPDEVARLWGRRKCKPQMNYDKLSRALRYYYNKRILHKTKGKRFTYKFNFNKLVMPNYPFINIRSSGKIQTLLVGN
Procedure, shortened: as §1

ETV6 = ETV6 (Homo sapiens, UniProt P41212 1-452); conditions: protein: recombinant; tags: N-terminal GST; dsDNA, one strand shown
Procedure, shortened: as §1

ETV6, sequence (P41212 whole entry): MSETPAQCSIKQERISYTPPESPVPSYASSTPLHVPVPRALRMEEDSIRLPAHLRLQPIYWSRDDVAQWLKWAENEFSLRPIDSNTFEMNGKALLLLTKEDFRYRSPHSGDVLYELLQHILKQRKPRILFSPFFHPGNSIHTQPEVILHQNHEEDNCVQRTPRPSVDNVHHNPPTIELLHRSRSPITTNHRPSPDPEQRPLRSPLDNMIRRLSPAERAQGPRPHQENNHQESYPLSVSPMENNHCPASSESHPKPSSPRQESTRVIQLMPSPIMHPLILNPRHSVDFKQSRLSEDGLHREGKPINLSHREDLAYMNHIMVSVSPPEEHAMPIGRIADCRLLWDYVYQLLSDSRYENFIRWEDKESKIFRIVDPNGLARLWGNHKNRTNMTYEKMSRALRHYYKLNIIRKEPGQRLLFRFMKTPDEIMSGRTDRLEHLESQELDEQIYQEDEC
HSF1, sequence (Q00613 whole entry): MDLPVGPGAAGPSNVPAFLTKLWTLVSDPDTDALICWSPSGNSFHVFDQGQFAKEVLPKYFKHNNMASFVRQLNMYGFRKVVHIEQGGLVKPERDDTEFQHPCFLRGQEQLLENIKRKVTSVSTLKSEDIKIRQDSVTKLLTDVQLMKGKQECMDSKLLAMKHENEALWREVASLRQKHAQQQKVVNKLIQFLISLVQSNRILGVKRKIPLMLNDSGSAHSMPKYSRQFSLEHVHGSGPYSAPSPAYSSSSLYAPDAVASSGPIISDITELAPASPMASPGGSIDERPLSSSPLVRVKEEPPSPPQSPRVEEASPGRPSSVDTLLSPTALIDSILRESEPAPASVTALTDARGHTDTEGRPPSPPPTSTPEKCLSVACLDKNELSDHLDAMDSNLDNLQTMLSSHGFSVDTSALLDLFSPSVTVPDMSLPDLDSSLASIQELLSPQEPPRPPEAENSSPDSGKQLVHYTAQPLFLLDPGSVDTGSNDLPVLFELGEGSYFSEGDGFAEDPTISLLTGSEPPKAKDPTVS
ETV1, sequence (P50549 whole entry): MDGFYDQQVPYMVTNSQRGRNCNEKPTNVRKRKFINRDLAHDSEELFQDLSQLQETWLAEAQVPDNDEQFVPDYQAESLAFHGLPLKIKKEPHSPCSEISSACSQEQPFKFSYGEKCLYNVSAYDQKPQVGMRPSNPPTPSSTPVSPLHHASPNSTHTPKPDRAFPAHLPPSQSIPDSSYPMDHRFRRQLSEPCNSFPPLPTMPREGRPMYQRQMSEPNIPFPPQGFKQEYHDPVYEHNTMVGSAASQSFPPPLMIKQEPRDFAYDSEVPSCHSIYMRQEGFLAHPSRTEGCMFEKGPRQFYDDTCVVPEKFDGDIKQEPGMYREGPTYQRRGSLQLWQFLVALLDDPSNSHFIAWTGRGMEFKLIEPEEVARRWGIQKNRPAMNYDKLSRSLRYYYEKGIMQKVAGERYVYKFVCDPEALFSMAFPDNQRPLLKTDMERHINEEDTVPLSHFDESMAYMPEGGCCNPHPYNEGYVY
CRX, sequence (O43186 whole entry): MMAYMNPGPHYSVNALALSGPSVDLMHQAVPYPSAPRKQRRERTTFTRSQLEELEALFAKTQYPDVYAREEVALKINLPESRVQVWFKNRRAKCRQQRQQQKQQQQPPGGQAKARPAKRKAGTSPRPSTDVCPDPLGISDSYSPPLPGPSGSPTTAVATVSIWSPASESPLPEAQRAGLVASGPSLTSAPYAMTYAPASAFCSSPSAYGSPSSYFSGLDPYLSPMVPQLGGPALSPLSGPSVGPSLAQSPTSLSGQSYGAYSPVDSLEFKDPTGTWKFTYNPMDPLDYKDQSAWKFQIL
ETV5, sequence (P41161 whole entry): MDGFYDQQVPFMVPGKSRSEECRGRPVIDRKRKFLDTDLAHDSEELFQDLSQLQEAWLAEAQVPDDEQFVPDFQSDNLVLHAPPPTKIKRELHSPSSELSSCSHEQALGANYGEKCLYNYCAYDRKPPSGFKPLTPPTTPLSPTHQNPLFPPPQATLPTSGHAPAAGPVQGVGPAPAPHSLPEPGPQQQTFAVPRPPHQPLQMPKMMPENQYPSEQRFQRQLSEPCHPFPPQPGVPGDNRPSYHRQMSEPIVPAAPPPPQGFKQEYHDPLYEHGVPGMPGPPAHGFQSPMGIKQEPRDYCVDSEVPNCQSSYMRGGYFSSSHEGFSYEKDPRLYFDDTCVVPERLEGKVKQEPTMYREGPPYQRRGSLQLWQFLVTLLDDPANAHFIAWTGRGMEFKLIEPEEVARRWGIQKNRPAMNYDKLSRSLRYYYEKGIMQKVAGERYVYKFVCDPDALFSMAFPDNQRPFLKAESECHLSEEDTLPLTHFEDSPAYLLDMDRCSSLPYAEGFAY
ELF4, sequence (Q99607 whole entry): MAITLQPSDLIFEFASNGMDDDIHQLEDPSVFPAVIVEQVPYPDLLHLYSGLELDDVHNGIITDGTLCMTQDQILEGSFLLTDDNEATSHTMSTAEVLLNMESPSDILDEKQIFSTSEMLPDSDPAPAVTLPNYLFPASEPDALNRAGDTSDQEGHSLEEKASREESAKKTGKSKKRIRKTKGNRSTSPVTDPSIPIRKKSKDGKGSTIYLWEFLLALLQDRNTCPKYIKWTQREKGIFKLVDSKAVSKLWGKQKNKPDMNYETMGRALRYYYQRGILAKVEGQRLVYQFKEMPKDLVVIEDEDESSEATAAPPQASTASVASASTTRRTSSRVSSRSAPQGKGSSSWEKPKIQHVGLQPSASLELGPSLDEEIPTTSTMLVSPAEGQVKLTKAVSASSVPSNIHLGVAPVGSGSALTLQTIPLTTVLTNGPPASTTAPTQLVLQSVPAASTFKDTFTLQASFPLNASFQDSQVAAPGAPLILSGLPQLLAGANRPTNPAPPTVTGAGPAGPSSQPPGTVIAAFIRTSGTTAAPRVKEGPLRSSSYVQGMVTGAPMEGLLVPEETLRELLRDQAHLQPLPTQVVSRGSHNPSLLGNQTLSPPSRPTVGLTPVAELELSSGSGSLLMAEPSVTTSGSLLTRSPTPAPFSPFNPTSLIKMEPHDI

For GTTTAA, the binding signal (FEV) was 1.11 fold enrichment (6-mer frequency, TF over GST control), the binding signal (ETV5) was 1.07 fold enrichment (6-mer frequency, TF over GST control) and the binding signal (HSF1) was 1.28 fold enrichment (6-mer frequency, TF over GST control). For the same sequence, the binding signal (SPIC) was 1.02 fold enrichment (6-mer frequency, TF over GST control), the binding signal (ELF4) was 1.1 fold enrichment (6-mer frequency, TF over GST control) and the binding signal (ELK4) was 1.14 fold enrichment (6-mer frequency, TF over GST control). The binding signal (ETV2) was 1.23 fold enrichment (6-mer frequency, TF over GST control), the binding signal (ELF3) was 1.05 fold enrichment (6-mer frequency, TF over GST control) and the binding signal (CRX) was 1.79 fold enrichment (6-mer frequency, TF over GST control). The binding signal (ETV1) was 1.14 fold enrichment (6-mer frequency, TF over GST control), the binding signal (ERF) was 1.21 fold enrichment (6-mer frequency, TF over GST control) and the binding signal (ETV3L) was 1.24 fold enrichment (6-mer frequency, TF over GST control). The binding signal (ETS2) was 1.15 fold enrichment (6-mer frequency, TF over GST control), the binding signal (SPDEF) was 1.05 fold enrichment (6-mer frequency, TF over GST control) and the binding signal (ETV7) was 1.21 fold enrichment (6-mer frequency, TF over GST control). For the same sequence, the binding signal (ELF5) was 1.17 fold enrichment (6-mer frequency, TF over GST control), the binding signal (ETV3) was 1.13 fold enrichment (6-mer frequency, TF over GST control) and the binding signal (ETV6) was 1.13 fold enrichment (6-mer frequency, TF over GST control).
